FBPA Giardia inh = Giardia lamblia aldolase inhibition; A8B2U2; purified Giardia FBPA; Potency, µM (top dose mostly 59.6 µM), without a hit: top-dose activity, negative = inhibition, hits mostly inhibitors; actives 0.71% (n = 290,000); also: potency is read from the fitted curve at half-maximal effect; nearly all actives have a fitted effect of over 55% in size
Target sequence (A8B2U2 whole entry, looked up): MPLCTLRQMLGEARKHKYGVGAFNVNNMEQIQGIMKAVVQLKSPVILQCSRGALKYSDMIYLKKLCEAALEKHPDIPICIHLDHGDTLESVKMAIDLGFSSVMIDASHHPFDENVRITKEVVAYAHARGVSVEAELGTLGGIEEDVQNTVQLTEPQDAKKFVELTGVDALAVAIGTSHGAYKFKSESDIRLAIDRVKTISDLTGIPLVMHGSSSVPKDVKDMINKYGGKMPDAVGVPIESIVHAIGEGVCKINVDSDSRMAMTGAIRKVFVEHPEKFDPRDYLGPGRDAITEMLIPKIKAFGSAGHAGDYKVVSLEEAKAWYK
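40 nM FBPA preincubated 10 min at RT with compound (up to 57.5 uM final), then substrate plus GAPDH/TPI/NAD/arsenate coupling and diaphorase/resazurin added. Fluorescence read after 20 min at RT, 525/598 nm.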
HCMV antiviral = blocks human cytomegalovirus replication | HFF cells, HCMV-luciferase reporter, 72 h; stronger effect = lower value | activity change, negative = inhibition, % at 57.5 µM | actives 4.5% (n = 410,000) | AID 1259415; in the data active = activity change below about -60%; inconclusive = no clear call, values can overlap the other calls; inactive = above about -39%
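Inhibition of viral replication was scored as loss of reporter luminescence in HFFs infected with HCMV-luciferase (MOI 1 PFU/cell) for 72 h; compounds tested at 2 doses, normalized to buffer and Salinomycin controls.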
Lassa entry inh = Lassa virus entry inhibition; actives 1.2% (n = 300,000); Lassa virus pseudotype entry inhibition, cell reporter; Potency, µM (series often up to 37.9 µM), for inactives: top-dose activity change, negative = inhibition, usual class: inhibitors; calls by dose curve; tested in HEK293 cells; also: potency is read from the fitted curve at half-maximal effect; nearly all actives have a fitted effect of over 50% in size
HCV inhibitor = inhibitors of hepatitis C virus infection; Huh7.5.1 HCVcc-Cre infection, luciferase reporter, 44 h; Potency, µM (doses to about 41.8 µM), inactives show top-dose activity change, negative = inhibition, usual class: inhibitors; actives 3.4% (n = 340,000); AID 651820; also: potency is read from the fitted curve at half-maximal effect
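Luciferase read-out (15 sec integration) after a 15 min room-temperature substrate step quantifies HCVcc-Cre infection. Cells, 1,000 per well, had compound added 4 h post-plating, then virus at ~0.5 moi, and were cultured 44 h.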
FMDV inh = blocks foot and mouth disease virus; FMDV antiviral cell-based qHTS; Potency, µM (series often up to 57.9 µM), for inactives: at the top dose activity change, negative = inhibition, usual class: inhibitors; actives 1.2% (n = 410,000); calls by dose curve; tested in HEK293T cells; also: read-out not given here; potency is read from the fitted curve at half-maximal effect; nearly all actives have a fitted effect of over 45% in size
MARV entry inh = inhibitors of Marburg virus binding or cell entry | Marburg virus pseudotyped entry inhibition, cell reporter | Potency, µM (doses to about 37.8 µM), without a hit: at the highest dose activity change, negative = inhibition, actives largely listed as inhibitors | actives 1.8% (n = 300,000); calls by dose curve; tested in HEK293 cells; also: potency is read from the fitted curve at half-maximal effect
* marks the source's active call; other numbers are inactive results; ? = inconclusive; nt = no result shown; [ ] = dose if it differs, or a comment. Sampled rows, rich in hits. Any-hit rate of the full collection: about 8.3%. Unless noted, calls follow the shape of the dose curve; as a rule, active = well fitted curve in the direction sought with a large enough effect; inconclusive = small, poorly fitted or top-dose-only effect, or another doubt; inactive = no such curve, though single readings can be large; an effect the other way counts as inactive or inconclusive. % is scaled to controls: 0 for no effect and ±100 for the full control effect.

SMILES	FBPA Giardia inh	HCMV antiviral	Lassa entry inh	HCV inhibitor	FMDV inh	MARV entry inh
c1ccc(CNc2nc(-c3cccs3)nc3ccccc23)cc1	2%	-74*	4%	?	?	7%
Cc1cc2c(cc1C)CSC(c1c(O)ccc3ccccc13)SC2	-14%	-74*	?	?	?	?
Cc1cc(C)c(CN2CCC(CO)(CCOc3ccccc3)CC2)cc1C	0%	-7	?	?	-26%	11µM*
CC(C)NC(=O)Cn1ncn2c(cc3cc(F)ccc32)c1=O	nt	5	nt	nt	13%	-14%[46.1 µM]
Cc1cccc(NS(=O)(=O)c2ccc(NC(=O)CN(c3cc([N+](=O)[O-])ccc3C)S(C)(=O)=O)cc2)c1	-2%	-3	?	?	?	?
Cc1nc(NCc2ccccc2)c2nc(-c3ccccc3)n(CCN3CCCC3)c2n1	9%	nt	nt	nt	nt	nt
O=C1N=C(N2CCC(Cc3ccccc3)CC2)S/C1=C/c1cn[nH]c1-c1ccccc1	0%	-17	?	?	?	10µM*
C[C@H]1CC[C@H]2C(=O)O[C@H](COc3ccc(C(C)(C)C)cc3)CN2[C@H]1c1ccc(Br)cc1	nt	nt	?	nt	nt	-12%[14.2 µM]
CCCOc1ncnc2c1[nH]c1ccc(C)cc12	-13%	nt	nt	13µM*	-23%	nt
CCCCN(CC)Cc1ccc(CNC(=O)Nc2ccc(OCC)cc2)o1	7%	-10	2%	13µM*	-2%	?
COC(=O)c1ccc(NC(=O)Cc2ccc(F)cc2)cc1	-1%	-36	-18%[46.1 µM]	-21%	1%	?
CCOC(=O)c1cc(-c2ccccc2)nc2c1c(C)nn2-c1ccccn1	13%	-8	-22%	10µM*	0%	?
O=S(=O)(Nc1ccc(S(=O)(=O)N2CCOCC2)cc1)c1ccc(Br)cc1	7%	-32	6%	2%	51%	-17%[46.1 µM]
CC(=O)N1c2ccc(S(=O)(=O)NCCC(=O)NCCc3ccc(C)cc3)cc2CC1C (stereo unspecified)	-5%	0	nt	?	-28%	nt
COc1ccc(S(=O)(=O)N2CCCCC2)cc1NC(=O)c1ccc([N+](=O)[O-])o1	0%	72	-9%[46.1 µM]	10µM*	-18%	19%[46.1 µM]
COc1cccc(S(=O)(=O)NCc2ccc(C(=O)N3CCN(c4ccccc4)CC3)cc2)c1	nt	-32	nt	?	?	nt
CC[C@](N)(CCC(=O)O)C(=O)O	-11%	nt	nt	nt	-1%	nt
CCC(=O)NC(c1cc(Cl)c2ccccc2c1O)C1CC1 (stereo unspecified)	nt	2	nt	nt	-14%	nt
CCc1cccc(N2C(=O)CSC23C(=O)N(Cc2ccccc2F)c2ccccc23)c1 (stereo unspecified)	nt	-24	10µM*	nt	?	nt
O=c1c2ccccc2c(-c2ccccc2)nn1Cc1ccc(Cl)cc1	10%	22	0%	1%	-14%	-28%
COc1cc(NCCCCC(C)N)c2nccc(C)c2c1 (stereo unspecified)	nt	-71*	nt	nt	-24%	nt
Cc1ccc2c(c1)nnn2C1CCN(S(=O)(=O)c2ccc(C(=O)O)cc2)CC1	14%	-67*	-8%	34%	3%	16%[46.1 µM]
C=CCOC(=O)N[C@H](C(C(=O)OC)=C(C)NCc1ccccc1)c1cccc(C(F)(F)F)c1	nt	nt	?	nt	nt	3%[14.2 µM]
CCOC(=O)c1c(C)[nH]c(C)c1S(=O)(=O)N(C)CC(=O)Nc1ccc(OC)cc1	nt	-7	-1%[46.1 µM]	nt	-5%	nt
CSC(=S)NN=C(C)c1cccc(C)n1	nt	-80*	?	4µM*	5%	5µM*
SMILES	FBPA Giardia inh	HCMV antiviral	Lassa entry inh	HCV inhibitor	FMDV inh	MARV entry inh
O=S(=O)(c1ccccc1)N1CCC2(CCN(c3cccc(-c4ccccc4)c3)CC2)CC1	1%	nt	nt	nt	-27%	nt
Cc1ccccc1OCc1n(CC(=O)OC2CC(C)CCC2C(C)C)c2ccccc2[n+]1C (stereo unspecified)	-4%	-96*	?	?	?	3.5µM*
CN[C@H]1C[C@@H](N)[C@H](O)[C@@H](O[C@@H]2O[C@H](CO)[C@H](O)[C@@H]3OC4(O[C@H]23)O[C@H](C(N)CO)[C@H](O)[C@H](O)[C@H]4O)[C@@H]1O (stereo partly specified)	nt	nt	nt	nt	9%	nt
c1ccc2c(c1)OCc1nccn1-2	nt	1	nt	nt	nt	nt
Nc1ncc([N+](=O)[O-])c(N2CCCCCC2)n1	16%	-75*	-3%[46.1 µM]	13%	-8%	5%[46.1 µM]
CCC(=O)NC(C)c1cc(Cl)c2ccccc2c1O (stereo unspecified)	nt	-24	nt	nt	-21%	nt
O=C(Nc1ccc(N2CCN(C(=O)c3ccccc3)CC2)cc1)c1ccc2c(c1)OCO2	nt	-21	-23%	22µM*	-9%	-25%
CCOc1ccc(N(C)S(=O)(=O)c2cc(-c3cc(C)no3)ccc2CC)cc1	nt	-90*	?	?	18µM*	?
CCN(CC)S(=O)(=O)c1cccc(C(=O)N/N=C(\C)c2ccc(O)cc2O)c1	?	-95*	?	8.9µM*	-7%	7.9µM*
COc1ccc2[nH]c(=O)c(C(c3nnnn3C(C)(C)C)N(Cc3ccco3)CC3CCCO3)cc2c1 (stereo unspecified)	-3%	-31	-10%	13%	3%	?
O=C(NNC(=O)C(c1ccccc1)c1ccccc1)c1ccccn1	-14%	-97*	?	6.3µM*	?	4.6µM*
C=CCCCCCCCCCCCC(O)CC(O)CO (stereo unspecified) (tested in a mixture with another compound)	7%	nt	nt	nt	9%	nt
CCOc1ncnc2c1[nH]c1ccccc12	-3%	5	-4%	10µM*	-16%	?
CC1CN(C(=O)c2cccc(COc3ccc(Br)cc3)c2)CC(C)O1 (stereo unspecified)	2%	-78*	?	?	-15%	?
C=CCOc1c(Cl)cc(C(=S)N2CCCC2)cc1OCC	-9%	-76*	?	?	-18%	-8%
O=C1NC(=O)c2cc(NC(=O)c3cccc4ccccc34)ccc21	-10%	-85*	nt	12%	4%	nt
Cc1cccc(C)c1NC(=O)CSc1nc(C)c(CC(=O)c2ccc(Br)cc2)c(C)c1C#N	4%	43	18µM*	9%	0%	?
N#Cc1ccc(NC(=O)C2Cc3ccccc3CN2S(=O)(=O)c2ccc(F)cc2)cc1 (stereo unspecified)	nt	-17	-28%[46.1 µM]	nt	-23%	-20%[46.1 µM]
O=C(Nc1ccccn1)NC1CCCCC1	7%	22	12%	4%	28%	?
Oc1ccc(C2=NN(c3ccccc3)C(c3ccc(F)cc3)C2)cc1 (stereo unspecified)	1%	22	11µM*	10µM*	?	?
O=C(c1ccccc1-n1cccn1)N1CCOc2c(cc(-c3ncc(C(F)(F)F)cc3Cl)cc2OCC2CCCO2)C1 (stereo unspecified)	nt	nt	nt	nt	-22%	nt

Assay outcomes: PubChem BioAssay, National Center for Advancing Translational Sciences (NCATS)
